Compound activity as filed in PubChem.
D2 PAM-1 – positive allosteric modulators of human D2 dopamine receptor. P14416. HEK293 T-REx D2, calcium flux, EC20 dopamine potentiation. potentiation, % at 10 µM. hit rate 0.34% among 340,000. AID 485347;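 active means potentiation over 3 SD above the plate norm, cut at about 30% in these data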; further: 0% is about no effect
Target sequence (P14416 whole entry, looked up): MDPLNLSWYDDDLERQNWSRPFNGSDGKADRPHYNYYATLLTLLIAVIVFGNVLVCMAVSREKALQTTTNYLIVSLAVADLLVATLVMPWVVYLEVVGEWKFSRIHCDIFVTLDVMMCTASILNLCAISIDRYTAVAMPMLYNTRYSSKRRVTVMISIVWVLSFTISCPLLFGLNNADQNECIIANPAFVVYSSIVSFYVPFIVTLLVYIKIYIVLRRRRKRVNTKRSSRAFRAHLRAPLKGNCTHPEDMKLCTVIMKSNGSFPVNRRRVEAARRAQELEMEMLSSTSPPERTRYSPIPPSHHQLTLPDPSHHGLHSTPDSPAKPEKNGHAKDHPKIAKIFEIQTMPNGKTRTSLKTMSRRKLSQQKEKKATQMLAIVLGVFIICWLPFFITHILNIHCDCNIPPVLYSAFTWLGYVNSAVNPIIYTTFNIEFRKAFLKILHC
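Primary screen. Calcium kinetics in induced HEK293 T-REx D2 cells: compound pre-addition 180 s, EC20 dopamine, 180 s more.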
D2 PAM-2 – positive allosteric modulators of human D2 dopamine receptor | P14416 | DiscoveRx D2 beta-arrestin cells, luminescence, 90 min; 100% = 57 uM dopamine signal | potentiation, % (test concentration not listed) | hit rate 0.23% among 360,000; in the data active means potentiation above about 50%; inconclusive means mostly about 30% to 49%
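PathHunter beta-arrestin assay in DiscoveRx D2 cells. Compounds were added with an EC20 of dopamine (50 nM final) for 90 min at 37 deg C. Luminescence was read 1 h after detection reagent, with 57 uM dopamine as the EC100 control.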
D2 antagonist – D2 dopamine receptor (human) antagonism; hit rate 2% among 340,000; AID 485344; inhibition, % at 10 µM; HEK293 TREx D2 cells, calcium flux, dopamine EC80; P14416; in the data active means inhibition above about 30%; inactive means below that, where a call was filed; further: 0% is about no effect
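Measurement of antagonist activity uses fluorescent calcium dye in inducible HEK293 T-REx D2 cells: 10 s baseline, compound addition with 180 s read, EC80 dopamine addition with a further 180 s read.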
D2 ag-1 – D2 dopamine receptor (human) agonism; P14416; HEK293 T-REx D2 cells, calcium flux agonist mode; activation, % at 2 µM; hit rate 0.53% among 340,000; AID 485358;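 active means activation over 3 SD above normal in the single-dose calcium agonist read, cut at about 30% in these data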; further: 0% is about no effect
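Tetracycline-induced HEK293 Trex cells with D2 receptor force-coupled to calcium signaling, plated overnight at 30 C and loaded with no-wash calcium dye. Calcium flux read kinetically for 180 s after compound addition; responses flag agonists.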
D2 ag-2 – activates the human D2 dopamine receptor; DiscoveRx PathHunter D2 beta-arrestin, luminescence, 90 min; 100% = 57 uM dopamine signal; activation, % (concentration not given with the values); hit rate 0.084% among 360,000; in the data active means activation above about 40%; inconclusive means between about 15% and that limit
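Agonist mode: compounds alone added to overnight-plated D2 PathHunter cells for 90 min at 37 C, with 57 uM final dopamine (EC100) defining full response. Beta-arrestin recruitment detected by chemiluminescent reagent, read after 1 h at ambient temperature.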
The depositor's hits bear a star; ? = inconclusive; · = no result given. The list is not random: actives were taken first. Their share in the collection is about 2.4%.

SMILES | D2 PAM-1 | D2 PAM-2 | D2 antagonist | D2 ag-1 | D2 ag-2
Cc1oc(-c2ccc(Cl)cc2)cc1C(=O)NC1CCN(Cc2ccccc2)CC1 | -16.4 | -18.2 | 58.1* | 0.8 | -2.7
CCN(CC)CCCNC(=S)N1CCN(c2nc(-c3ccccc3)cs2)CC1 | -9.2 | -14.4 | 32.6* | 0.0 | 0.4
Cc1cc(NC(=O)CCSc2nc(-c3ccco3)cc(C(F)(F)F)n2)no1 | 1.3 | 0.0 | -14.7 | -1.0 | -3.4
COc1ccc(CNC(=O)COC(=O)c2n[nH]c3ccccc23)cc1 | -8.0 | 19.9 | 1.0 | 0.7 | -2.4
CCN(c1ccccc1C)S(=O)(=O)c1cc2c3c(c1)CCN3C(=O)CC2 | -3.1 | 8.9 | · | · | 1.1
OCCN1CCN(CC/C=C2/c3ccccc3CSc3ccccc32)CC1 | · | -15.0 | · | · | -7.1
CCC(C)c1ccccc1OCCCN(C)Cc1ccccc1 (configuration not stated) | -24.3 | -21.9 | 34.6* | 1.0 | -2.8
COc1ccccc1N1CCN(CC(O)COc2ccc3c(c2)OCO3)CC1 (configuration not stated) | 11.8 | -9.8 | 1.4 | -0.5 | -5.4
CC(=O)c1ccc(N2CCN(C(=O)CN3C(=O)NC4(CCCCC4)C3=O)CC2)c(F)c1 | -1.6 | -1.2 | 30.7* | 0.3 | 1.0
CCCCCn1c(=O)[nH]c2cc(C(=O)N3CCN(c4cccc(C)c4)C(C)C3)ccc2c1=O (configuration not stated) | 14.6 | · | · | 0.9 | ·
COc1ccccc1N1CCN(CCCOc2ccc(F)cc2)CC1 | -23.0 | -39.2 | 89.3* | -1.3 | 1.5
COc1cccc(Cn2c(=O)cc(C)c3c(C)nn(-c4ccc(C)cc4)c32)c1 | -7.7 | · | · | -1.8 | ·
COc1ccc(CNC(=O)Nc2cc(C)ccc2C)cc1 | -7.8 | -8.4 | 5.3 | 1.4 | -4.7
Cc1ccccc1OCC(O)CN1CCN(CC(O)COc2ccccc2C)CC1 (configuration not stated) | -30.4 | -26.7 | 61.6* | 0.9 | -3.2
CC1CCN(C(=O)Cn2cc(SCC(=O)NCc3ccc(F)cc3)c3ccccc32)CC1 | -1.3 | · | · | 0.5 | ·
CCOc1ccc(CNS(=O)(=O)c2c(C(=O)N3CCCCCC3)c(C)n(C)c2C)cc1OC | -10.4 | · | · | · | ·
Cc1ccc(C)c(NC(=O)CCN2CCc3ccccc3C2)c1 | -19.7 | -8.3 | 31.3* | 1.2 | -1.4
COc1ccc(-c2onc(C)c2C)cc1S(=O)(=O)N1CCN(c2ccc(Cl)cc2)CC1 | -1.9 | · | · | 0.6 | ·
COc1cc(NS(=O)(=O)c2cc3[nH]c(=O)[nH]c3cc2C)cc(OC)c1OC | 13.1 | · | · | · | ·
Cc1sc2ncn(CC(=O)N3CCN(c4ccccc4F)CC3)c(=O)c2c1S(=O)(=O)N1CCN(c2ncccn2)CC1 | 14.3 | · | · | 0.5 | ·
CCC(=O)Oc1ccc2c(=O)c(-c3ccc4ccccc4n3)c(CC)oc2c1C | -1.7 | 1.6 | -8.0 | -0.7 | 0.2
COC(=O)c1cc(NC(=O)CN(c2ccccc2OC)S(=O)(=O)c2ccccc2)ccc1Cl | -3.5 | -7.1 | 35.6* | 0.8 | -1.7
CC(C)OCCCn1c(=S)[nH]c2cc3c(cc2c1=O)OCO3 | 1.6 | 16.3 | 49.5* | -0.6 | 1.2
CCc1ccc(C2CC(c3ccccc3)Nc3nc(N)nn32)cc1 (configuration not stated) | 10.8 | 2.8 | -13.2 | -0.3 | 7.1
CCN(c1ccccc1C)S(=O)(=O)c1cc2c3c(c1)CCC(=O)N3CCC2 | 41.4* | -3.6 | 20.7 | -0.9 | -4.1
SMILES | D2 PAM-1 | D2 PAM-2 | D2 antagonist | D2 ag-1 | D2 ag-2
Cn1cc(CC(=O)NCCN2CCOCC2)c2ccccc21 | 39.3* | -9.6 | 24.5 | 0.2 | 0.1
Cc1ccc(CNCC2CCCO2)o1 (configuration not stated) | -4.1 | 0.0 | 9.3 | -0.6 | -1.6
Nc1cc(-c2ccccc2)ccc1O | 3.0 | 98.4* | 7.7 | 0.2 | ?
Cn1cnc2c(=O)oc3ccc(S(=O)(=O)N4CCN(c5cccc(C(F)(F)F)c5)CC4)cc3c21 | · | · | · | 0.3 | ·
COc1ccc(NC(=O)CSc2nnc3ccc(-c4ccccn4)nn23)cc1OC | -10.4 | -18.0 | 30.3* | 0.4 | -5.2
COc1ccc(/C=C2\COc3ccccc3C2=O)cc1OC | 18.2 | 5.1 | -2.5 | 0.2 | 0.7
Cc1nc(NC(=O)CSc2nncs2)c(Cl)cc1Cl | 2.6 | -6.5 | -27.7 | -0.4 | 0.2
COc1ccc(Cl)cc1NC(=O)c1noc2c1CCCC2 | 18.4 | -3.6 | 31.3* | 1.1 | -5.6
NC(=S)N/N=C/c1cccc(O)c1O | -1.9 | 15.5 | -5.7 | 0.1 | 2.5
Oc1ccc(CN2CCc3ccccc3C2)c2cccnc12 | -26.5 | -30.4 | 65.2* | -0.9 | -10.0
Cc1ccc(N2C(=O)CSC23C(=O)Nc2ccccc23)cc1F (configuration not stated) | 6.7 | · | · | -0.2 | ·
O=C(NCc1ccco1)c1cc([N+](=O)[O-])cc([N+](=O)[O-])c1 | 2.8 | 83.2* | 6.0 | 0.0 | 13.9
O=C(CCn1c(=O)sc2ccccc21)NCCC1=CCCCC1 | -39.5 | -19.2 | 37.5* | -3.0 | -2.4
CC1=C(C(=O)OCc2ccc(C)cc2)C(c2ccccc2F)CC(=O)N1 (configuration not stated) | 5.1 | · | · | -0.3 | ·
CCOc1ccc(CCNC(=O)Cn2ncn3nc(-c4ccc(OC)cc4)cc3c2=O)cc1 | -1.4 | -3.0 | -12.0 | 0.1 | -0.2
COc1ccc(-c2cc3ccccc3n2CC(O)CNCCO)cc1 (configuration not stated) | · | -17.2 | · | · | -2.2
Cc1sc2nc(C3CC3)nc(SCC(=O)NCc3ccco3)c2c1C | 11.5 | -14.9 | 8.4 | -0.1 | 6.4
CC(C)c1nnc(NC(=O)CC23CC4CC(CC(C4)C2)C3)s1 | 2.0 | -2.1 | 36.1* | 4.4 | -7.0
COc1ccc(OC)c(CNC(=O)c2ccccc2NC(=O)c2nsc3ccccc23)c1 | -12.0 | · | · | 1.1 | ·
CN(C)CCCN1c2ccccc2CCc2ccccc21 | -29.1 | -38.3 | 60.4* | -2.1 | -6.7
COc1ccc2[nH]cc(C(O)CN3CCN(c4ccccc4F)CC3)c2c1 (configuration not stated) | -12.8 | -16.0 | 33.3* | 12.9 | -3.1
CC1CCCN(S(=O)(=O)c2ccc(N3CCCCS3(=O)=O)cc2)C1 (configuration not stated) | -0.2 | · | · | 0.9 | ·
CCCc1cc(=O)[nH]c(SCC(=O)NC2CCCCCCC2)n1 | · | -4.8 | · | · | -1.5
COc1ccc(-c2nn(-c3ccccc3)cc2C(=O)Nc2ccc(C(=O)O)cc2)cc1 | 1.9 | 7.1 | 7.1 | 0.2 | 3.9
CCCCn1c(Nc2ccccc2)nc2ccccc21 | -13.0 | -7.6 | 35.8* | 0.2 | 0.6
CCCCOc1ccc(CN(C)c2ncnc(N)n2)cc1 | -4.2 | -2.7 | 30.7* | 0.3 | -1.1
COc1ccc(-n2ccn(CC(=O)NCCc3ccccc3)c(=O)c2=O)cc1OC | 3.9 | · | · | 0.1 | ·
COc1ccc(CNC(=O)c2cc(C3CC3)nc3c2cnn3C(C)C)cc1OC | -10.5 | -2.8 | 0.7 | -0.2 | 0.4
